Our source for the composite z-score, z-score and composite Z-score values is PubChem BioAssay.

Activity calls are given as the source filed them.

Experiment [1] has as its system Human papillomavirus type 1a protein E7 (residues 44-93). As to the kind of experiment: HPV1a E7 fragment binders on microarrays, primary screen, biochemical, small-molecule microarray, residues 44-93, 635 nm fluorescence (AID 1108).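 Further: E7 fragment applied at 1 µg/mL in TBST for 1 h at 4 C; score combines spot fluorescence with its signal to noise ratio.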 Particulars: small-molecule microarray binding, fluorescence 635 nm; higher = more signal.
Experiment [2] in a line: modulators of HCV replicon luciferase signal, primary screen, HCV replication inhibitor project, Huh7 cells, luciferase reporter (AID 1109).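 Further: huh7 hepatoma cells harbouring a luciferase neomycin HCV replicon reporter; luciferase luminescence as measure of HCV replicon replication; test concentration not given here.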 Particulars: 48 h, higher = more signal. For orientation: Replicon systems follow genome replication, usually without infectious particles.
For experiment [3], the target named is Left-right determination factor 2 (Homo sapiens) (UniProt O00292). As to the kind of experiment: LEFTY2 binders on small-molecule microarrays, primary screen, biochemical, small-molecule microarray, 635 nm fluorescence scan (AID 1110). As to conditions: LEFTY2 binding, higher = more signal.
Experiment [4] deals with Calmodulin-1 (Homo sapiens) (UniProt P0DP23). As to the kind of experiment: CALM1 binders on microarrays, EGTA buffer, profiling panel, biochemical, small-molecule microarray, Cy5-labelled CALM1 (AID 1111).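 Further: labelled calmodulin applied in Tris saline Tween buffer holding calcium plus EGTA and DTT.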 As to conditions: Cy5-CALM1 binding fluorescence, higher = more signal.
Experiment [5] has the same target. Briefly: calcium-bound CALM1 binders on microarrays, profiling panel, artefact control for SMM control-protein annotation, biochemical, small-molecule microarray, Cy5-labelled CALM1, plus calcium (AID 1112).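 Further: score merges spot fluorescence with signal to noise from triplicate slides.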 As to conditions: Cy5-CALM1 binding fluorescence, higher = more signal.
The nature of experiment [6]: small-molecule microarray binders of probe aWnt5a, primary screen, biochemical, biotinylated probe, 635/667 nm fluorescence (AID 1113).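 Further: score merges 667 nm fluorescence intensity with signal-to-noise per printed feature.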 As to conditions: higher = more signal.
Experiment [7] in a line: small-molecule microarray binders of probe aShh, primary screen, biochemical, biotinylated probe, 635/667 nm fluorescence (AID 1114).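 Further: probe is biotin-labelled aShh protein from a stem cell growth factor screen; measures binding of labelled protein to compounds printed on the slide; score merges feature fluorescence at 667 nm with signal-to-noise.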 As to conditions: higher = more signal.
The nature of experiment [8]: small-molecule microarray binders of probe aNog, primary screen, biochemical, biotinylated probe, 635/667 nm fluorescence (AID 1115).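 Further: probe is biotinylated aNog protein used at 0.15 µg/mL for 1 h at 4 C; z-score combines 667 nm fluorescence of each spot with its signal to noise.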 Particulars: higher = more signal.
The target in experiment [9] is Torsin-1A-interacting protein 1 (Homo sapiens) (UniProt Q5JTV8). Briefly: LAP1 binders from COS7 cell lysate, primary screen, small-molecule microarray, 635/667 nm fluorescence (AID 1116). As to conditions: COS7-hLAP1 lysate binding, 635 nm fluorescence, higher = more signal.
The target in experiment [10] is Alpha-bungarotoxin (Bungarus multicinctus) (UniProt P60615). As to the kind of experiment: alpha-bungarotoxin binders on microarray, profiling panel, artefact control for SMM control protein annotation, biochemical, small-molecule microarray, Alexa647 label, 635/667 nm fluorescence (AID 1117). As to conditions: alpha-BTX-A647 binding fluorescence, higher = more signal.

In a further experiment the target is Albumin (Bos taurus) (UniProt P02769). As to the kind of experiment: bovine serum albumin binders on microarray, profiling panel, artefact control for SMM control protein annotation, biochemical, small-molecule microarray, Alexa647 label, 635/667 nm fluorescence (AID 1118).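 Further: score merges 667 nm emission intensity and signal-to-noise per printed compound spot.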 As to conditions: BSA-A647 binding, fluorescence 635 nm, higher = more signal.
Experiment [11] is described as follows: small-molecule microarray binders of probe aXIP, primary screen, biochemical, NeuroSMM set, 635/667 nm fluorescence (AID 1119).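 Further: probe is the protein aXip251-270 applied at 1 µg/mL to compound-printed slides; binding of probe to printed compounds measured as 667 nm fluorescence plus signal to noise.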 Particulars: higher = more signal, called active from +8 up or from −8 down.
A short description of experiment [12]: small-molecule binders of probe aNOTCH3, primary screen, biochemical, small-molecule microarray, 635/667 nm fluorescence (AID 1120).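 Further: probe is a biotin-tagged antibody raised against NOTCH3 rather than NOTCH3 protein; score merges spot fluorescence near 667 nm with spot signal to noise.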 Particulars: higher = more signal.
Experiment [13] can be described thus: small-molecule binders of probe aNOTCH2, primary screen, biochemical, small-molecule microarray, 635/667 nm fluorescence (AID 1121).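 Further: score merges feature fluorescence read at 667 nm with its signal to noise.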 As to conditions: higher = more signal.
Experiment [14] addresses Carbonic anhydrase 2 (Homo sapiens) (UniProt P00918). As to the kind of experiment: CAII small-molecule binders, profiling panel, biochemical, small-molecule microarray, Alexa647-labelled CAII (AID 1122). Particulars: CAII-A647 binding fluorescence, higher = more signal.
Experiment [15] in a line: COS7 lysate on small-molecule microarray, probe aHis, 635 nm (AID 1123).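 Further: z-score combines 667nm fluorescence intensity with signal-to-noise per printed compound spot.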 As to conditions: COS7 cell lysate, fluorescence, higher = more signal.
Experiment [16] in a line: compound binding in COS7 lysate, probe aLAP1, primary screen, cell lysate, small-molecule microarray (AID 1124).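 Further: lysate comes from COS7 cells expressing LAP1 and is applied at 0.3 µg/mL; score merges spot fluorescence near 667 nm with signal-to-noise over triplicate slides.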 Particulars: probe aLAP1, fluorescence, higher = more signal.
The next experiment deals with Sam68 (KHDRBS1). Briefly: Sam68 small-molecule binders, primary screen, biochemical, small-molecule microarray, 635 nm fluorescence (AID 1125).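 Further: score merges 667 nm channel intensity with signal to noise over triplicate slides.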 Particulars: small-molecule microarray binding, higher = more signal.
Experiment [17] deals with Chordin-like protein 2 (CHRDL2). As to the kind of experiment: CHRDL2 small-molecule binders, primary screen, biochemical, small-molecule microarray, 635 nm fluorescence (AID 1126).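 Further: printed compound slides probed with Chrdl2 protein at 4 µg/mL for 1 h at 4 C; score merges 667 nm emission intensity with signal to noise over three replicate slides.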 Particulars: small-molecule microarray binding, fluorescence 635 nm; higher = more signal.
Experiment [18] deals with Concanavalin-A (Canavalia ensiformis) (UniProt P02866). Briefly: ConA small-molecule binders, primary screen, artefact control for SMM control protein annotation, biochemical, small-molecule microarray, Alexa647 label, 635 nm (AID 1127).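 Further: z combines 667 nm emission intensity with signal-to-noise across three replicate slides.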 As to conditions: ConA-A647 binding fluorescence, higher = more signal.
Sequence of Concanavalin-A (Canavalia ensiformis) (P02866 whole entry, looked up): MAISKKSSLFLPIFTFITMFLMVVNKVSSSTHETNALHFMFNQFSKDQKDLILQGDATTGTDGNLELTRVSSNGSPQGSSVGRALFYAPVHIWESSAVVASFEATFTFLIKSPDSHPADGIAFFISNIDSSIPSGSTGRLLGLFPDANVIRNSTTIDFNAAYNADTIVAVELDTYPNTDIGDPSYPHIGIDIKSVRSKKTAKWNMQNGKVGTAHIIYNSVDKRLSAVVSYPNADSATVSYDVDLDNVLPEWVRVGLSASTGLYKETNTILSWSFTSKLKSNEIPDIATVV

Sequence of Albumin (Bos taurus) (P02769 whole entry, looked up): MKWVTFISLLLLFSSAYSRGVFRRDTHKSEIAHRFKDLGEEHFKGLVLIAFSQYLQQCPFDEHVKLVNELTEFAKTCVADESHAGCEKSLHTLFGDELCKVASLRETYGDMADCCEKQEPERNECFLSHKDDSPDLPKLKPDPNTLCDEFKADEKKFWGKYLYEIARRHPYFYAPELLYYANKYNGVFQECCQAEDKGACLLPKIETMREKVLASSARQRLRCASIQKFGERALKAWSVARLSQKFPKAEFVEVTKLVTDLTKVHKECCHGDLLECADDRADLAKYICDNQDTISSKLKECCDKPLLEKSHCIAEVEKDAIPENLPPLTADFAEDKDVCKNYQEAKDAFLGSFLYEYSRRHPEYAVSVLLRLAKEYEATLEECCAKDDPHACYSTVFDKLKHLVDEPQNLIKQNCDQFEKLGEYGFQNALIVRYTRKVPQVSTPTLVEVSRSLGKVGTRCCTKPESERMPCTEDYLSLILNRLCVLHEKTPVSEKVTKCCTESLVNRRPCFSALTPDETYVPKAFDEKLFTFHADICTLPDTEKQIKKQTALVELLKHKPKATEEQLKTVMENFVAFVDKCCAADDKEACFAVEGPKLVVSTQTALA
Sequence of Left-right determination factor 2 (Homo sapiens) (O00292 whole entry, looked up): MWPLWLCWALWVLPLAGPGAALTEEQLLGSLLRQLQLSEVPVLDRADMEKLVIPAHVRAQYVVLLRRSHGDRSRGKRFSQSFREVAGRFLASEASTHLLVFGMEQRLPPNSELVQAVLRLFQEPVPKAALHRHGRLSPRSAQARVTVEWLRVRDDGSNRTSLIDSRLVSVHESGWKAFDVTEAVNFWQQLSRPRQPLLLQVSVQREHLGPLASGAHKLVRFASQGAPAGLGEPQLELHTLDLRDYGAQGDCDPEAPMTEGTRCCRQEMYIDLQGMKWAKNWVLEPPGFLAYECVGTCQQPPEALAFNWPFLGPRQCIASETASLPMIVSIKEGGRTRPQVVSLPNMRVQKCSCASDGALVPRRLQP
Sequence of Torsin-1A-interacting protein 1 (Homo sapiens) (Q5JTV8 whole entry, looked up): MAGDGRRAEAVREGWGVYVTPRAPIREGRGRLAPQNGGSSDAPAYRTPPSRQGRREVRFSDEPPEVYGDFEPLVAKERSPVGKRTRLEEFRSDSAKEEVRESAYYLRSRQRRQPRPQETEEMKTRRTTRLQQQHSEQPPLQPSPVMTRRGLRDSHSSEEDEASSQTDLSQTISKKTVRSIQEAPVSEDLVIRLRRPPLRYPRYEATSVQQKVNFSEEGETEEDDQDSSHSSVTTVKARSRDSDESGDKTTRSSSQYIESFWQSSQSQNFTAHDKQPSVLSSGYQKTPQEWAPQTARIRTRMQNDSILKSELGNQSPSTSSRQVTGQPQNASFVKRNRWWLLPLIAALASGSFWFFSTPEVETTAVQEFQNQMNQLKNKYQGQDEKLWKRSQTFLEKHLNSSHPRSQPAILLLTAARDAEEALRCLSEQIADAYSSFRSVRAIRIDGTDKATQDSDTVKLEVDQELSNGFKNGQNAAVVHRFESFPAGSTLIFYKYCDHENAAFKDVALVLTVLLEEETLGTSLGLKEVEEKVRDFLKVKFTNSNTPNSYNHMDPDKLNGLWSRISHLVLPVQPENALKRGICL
Sequence of Alpha-bungarotoxin (Bungarus multicinctus) (P60615 whole entry, looked up): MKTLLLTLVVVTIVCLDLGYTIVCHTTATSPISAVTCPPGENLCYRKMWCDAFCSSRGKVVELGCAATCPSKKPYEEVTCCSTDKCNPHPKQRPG

For the molecule `CCOC(=O)C1=CC[C@@H](c2ccccc2)N(S(=O)(=O)c2ccc(C)cc2)[C@H]1C=Cc1ccccc1`, the composite z-score in [1] is 0.261; in experiment [3], -0.481; in [4] it was 0.401; in experiment [5], -0.401; in experiment [6] it was 0.127; in experiment [7], -0.13. Moreover, the composite z-score in experiment [8] was -0.5; in experiment [9] it was 0.381; in [10] it was 0.621; in the experiment with Albumin (Bos taurus), 0.725; in experiment [12], 0.0372; in experiment [13] it was -0.0569. Also, the composite z-score in experiment [14] is 0.707; in experiment [15] it was 1.03; in experiment [16], 0.827; with Sam68 (KHDRBS1), 0.602; in [17] it was -0.19; in experiment [18], 0.81. Further, the z-score in [2] is -1.83. In addition, the composite Z-score in experiment [11] was 0.206 (inactive).

Regarding `CCOC(=O)C=Cc1ccccc1O`, the composite z-score in experiment [1] was 1.22; in experiment [3], 0.233; in experiment [4], -0.166; in experiment [5] it was -0.72; in experiment [6], -0.0462; in [7], 0.151. The composite z-score in experiment [8] was -0.0381; in experiment [9] it was 0.0446; in experiment [10], 0.377; with Albumin (Bos taurus), 0.725; in experiment [12], 0.186; in experiment [13], 0.0295. Moreover, the composite z-score in experiment [14] came out at 0.188; in experiment [15] it was 0.466; in experiment [16], 0.163; in the experiment with Sam68 (KHDRBS1), 1.01; in experiment [17] it was 0.0871; in experiment [18], 0.591. Moreover, in [2], the z-score was -2.36. Also, in [11], the composite Z-score is -0.116 (inactive).

With `CCOC(=O)C1=C[C@@H](c2ccccc2)N(S(=O)(=O)c2ccc(C)cc2)[C@H]1c1ccccc1`, the composite z-score was 0.0627 in [1]; -0.063 in experiment [3]; 0.997 in experiment [4]; 0.209 in [5]; -0.124 in experiment [6]; -0.138 in [7]. For the same molecule, the composite z-score is 1.13 in [8]; -0.109 in experiment [9]; 0.291 in experiment [10]; 0.612 with Albumin (Bos taurus); 0.0636 in experiment [12]; -0.022 in [13]. Also, the composite z-score in experiment [14] was 0.0593; in experiment [15] it was -0.136; in experiment [16] it was 0.326; with Sam68 (KHDRBS1) it was 0.582; in [17], 0.512; in [18], 0.759. The z-score in experiment [2] is 0.235. Moreover, the composite Z-score in [11] was 0.185 (inactive).

As to `COc1cc(NN2C(C(O)C3CCCCC3)C=CC3C(=O)N(c4ccccc4)C(=O)C32)cc(OC)c1OC` (stereo not given), the composite z-score in experiment [1] was 1.05; in [3] it was -0.79; in experiment [4] it was 2.13; in [5], 1.23; in [6] it was 0.141; in [7], -0.11. For the same molecule, the composite z-score was found to be 0.658 in [8]; 1.5 in experiment [9]; 1.98 in experiment [10]; 1.07 in the experiment with Albumin (Bos taurus); 0.0205 in [12]; 0.0888 in experiment [13]. Moreover, the composite z-score in experiment [14] was 0.712; in experiment [15] it was 2.65; in experiment [16] it was 0.605; with Sam68 (KHDRBS1), 1.3; in experiment [17], -1.5; in [18], 1.11. The molecule further yielded a z-score in [2] of -1.1. Moreover, the composite Z-score in experiment [11] was 1.13 (inactive).

Consider `C=C(/C(=C/C[C@@H](OC(C)=O)c1ccc(OCCO)cc1)c1cc(C(=O)OC)ccc1OC)C(C)C`, for which the composite z-score in [1] was -0.544; in [3], 0.354; in [4], 0.0164; in experiment [5], -0.258; in experiment [6], -0.181; in experiment [7] it was -0.0769. Further, the composite z-score was -0.237 in experiment [8]; 0.651 in experiment [9]; 1.31 in [10]; 0.296 with Albumin (Bos taurus); -0.0417 in experiment [12]; -0.127 in experiment [13]. Further, the composite z-score is 0.735 in experiment [14]; 0.303 in experiment [15]; 1.2 in experiment [16]; 0.938 in the experiment with Sam68 (KHDRBS1); -0.137 in [17]; 0.697 in [18]. The same molecule yielded a z-score in [2] of -0.161. In addition, the composite Z-score in experiment [11] was 0.185 (inactive).

As to `CC1(C)C(=O)C(c2ccccc2)=C2CN3C(=O)N(CCc4ccccc4)C(=O)C3(Cc3ccc(C(F)(F)F)cc3)C=C21` (stereo not given), the composite z-score in [1] is 1.19; in experiment [3], -0.668; in experiment [4] it was 1.36; in experiment [5] it was 0.858; in experiment [6], 0.0226; in [7], 1.05. Further, the composite z-score in experiment [8] came out at 1.8; in experiment [9] it was 0.393; in [10], 0.234; with Albumin (Bos taurus) it was 0.925; in experiment [12] it was 0.561; in [13], 0.306. The composite z-score was 0.581 in experiment [14]; 2.1 in [15]; 0.014 in experiment [16]; 0.764 in the experiment with Sam68 (KHDRBS1); -1.06 in [17]; 0.702 in experiment [18]. Further, the z-score in experiment [2] was -1.66. The composite Z-score in [11] was -0.301 (inactive).
